Measurements reported in the supplement of paper PMC11732987, “Enantioselective OTUD7B fragment discovery through chemoproteomics screening and high-throughput optimisation” (Communications Chemistry, 2025).

Experiments:
Assay in all cases: log2 ratio of Biotin-Ahx-Ub-VS probe labelling (fragment/DMSO); higher = less target engagement (more negative = stronger competition), active = hit call of the paper (q ≤ 0.05, log2 ratio ≤ -1)
Conditions in all cases: compound concentration: 200 uM; treatment time: 3 h
USP42 = target: T1, USP42 (UniProt Q9H9J4)
T1 sequence (whole entry): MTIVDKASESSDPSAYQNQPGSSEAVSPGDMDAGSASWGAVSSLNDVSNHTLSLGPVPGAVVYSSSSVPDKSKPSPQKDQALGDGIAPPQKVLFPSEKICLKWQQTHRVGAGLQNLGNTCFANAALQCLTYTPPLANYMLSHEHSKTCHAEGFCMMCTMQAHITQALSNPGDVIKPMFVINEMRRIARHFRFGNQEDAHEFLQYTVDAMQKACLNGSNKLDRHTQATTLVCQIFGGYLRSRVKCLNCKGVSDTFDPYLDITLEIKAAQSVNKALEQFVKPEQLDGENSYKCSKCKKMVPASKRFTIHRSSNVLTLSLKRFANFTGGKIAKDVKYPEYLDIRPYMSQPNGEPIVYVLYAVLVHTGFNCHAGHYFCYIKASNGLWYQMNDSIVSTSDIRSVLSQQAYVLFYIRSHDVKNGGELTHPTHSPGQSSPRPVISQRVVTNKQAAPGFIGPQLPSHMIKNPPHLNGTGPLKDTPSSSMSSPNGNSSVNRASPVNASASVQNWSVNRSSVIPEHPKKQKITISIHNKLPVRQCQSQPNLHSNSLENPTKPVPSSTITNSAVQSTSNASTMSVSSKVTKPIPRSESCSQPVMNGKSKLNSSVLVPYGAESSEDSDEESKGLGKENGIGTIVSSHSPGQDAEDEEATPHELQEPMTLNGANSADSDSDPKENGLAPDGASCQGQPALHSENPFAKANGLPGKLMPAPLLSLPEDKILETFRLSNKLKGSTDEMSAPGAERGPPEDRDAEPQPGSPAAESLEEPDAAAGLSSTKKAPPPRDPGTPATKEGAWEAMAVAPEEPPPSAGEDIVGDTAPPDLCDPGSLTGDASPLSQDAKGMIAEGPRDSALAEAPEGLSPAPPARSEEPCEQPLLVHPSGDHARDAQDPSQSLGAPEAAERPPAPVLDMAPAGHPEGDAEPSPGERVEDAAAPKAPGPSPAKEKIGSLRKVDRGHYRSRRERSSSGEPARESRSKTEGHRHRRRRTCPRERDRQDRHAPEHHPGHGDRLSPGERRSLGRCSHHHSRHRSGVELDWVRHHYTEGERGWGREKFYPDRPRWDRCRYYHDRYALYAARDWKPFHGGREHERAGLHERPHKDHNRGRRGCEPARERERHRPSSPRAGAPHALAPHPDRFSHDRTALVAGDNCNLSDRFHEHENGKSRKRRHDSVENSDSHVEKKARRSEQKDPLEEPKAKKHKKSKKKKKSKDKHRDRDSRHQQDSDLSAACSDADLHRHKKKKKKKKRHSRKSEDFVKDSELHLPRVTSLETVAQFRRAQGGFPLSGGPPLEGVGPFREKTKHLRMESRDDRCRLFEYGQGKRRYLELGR
Method in brief: (§1)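 Each value is an average log2 ratio of fragment to vehicle, tested by unpaired t-test. The underlying Spectronaut label-free quantities were global-median-normalised, and only proteins with ≥2 unique peptides were included. Triplicate HEK293T lysate samples (495 µg) were exposed to fragment at 200 µM or vehicle for 3 h, then to Biotin-Ahx-Ub-VS at 0.5 µM final for 1 h, before NeutrAvidin enrichment of labelled DUBs, LysC and trypsin digestion, and diaPASEF LC-MS/MS.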

USP46 = USP46 (UniProt P62068)
Method in brief: as §1

USP47 = target: T2, USP47 (UniProt Q96K76)
T2 sequence (whole entry): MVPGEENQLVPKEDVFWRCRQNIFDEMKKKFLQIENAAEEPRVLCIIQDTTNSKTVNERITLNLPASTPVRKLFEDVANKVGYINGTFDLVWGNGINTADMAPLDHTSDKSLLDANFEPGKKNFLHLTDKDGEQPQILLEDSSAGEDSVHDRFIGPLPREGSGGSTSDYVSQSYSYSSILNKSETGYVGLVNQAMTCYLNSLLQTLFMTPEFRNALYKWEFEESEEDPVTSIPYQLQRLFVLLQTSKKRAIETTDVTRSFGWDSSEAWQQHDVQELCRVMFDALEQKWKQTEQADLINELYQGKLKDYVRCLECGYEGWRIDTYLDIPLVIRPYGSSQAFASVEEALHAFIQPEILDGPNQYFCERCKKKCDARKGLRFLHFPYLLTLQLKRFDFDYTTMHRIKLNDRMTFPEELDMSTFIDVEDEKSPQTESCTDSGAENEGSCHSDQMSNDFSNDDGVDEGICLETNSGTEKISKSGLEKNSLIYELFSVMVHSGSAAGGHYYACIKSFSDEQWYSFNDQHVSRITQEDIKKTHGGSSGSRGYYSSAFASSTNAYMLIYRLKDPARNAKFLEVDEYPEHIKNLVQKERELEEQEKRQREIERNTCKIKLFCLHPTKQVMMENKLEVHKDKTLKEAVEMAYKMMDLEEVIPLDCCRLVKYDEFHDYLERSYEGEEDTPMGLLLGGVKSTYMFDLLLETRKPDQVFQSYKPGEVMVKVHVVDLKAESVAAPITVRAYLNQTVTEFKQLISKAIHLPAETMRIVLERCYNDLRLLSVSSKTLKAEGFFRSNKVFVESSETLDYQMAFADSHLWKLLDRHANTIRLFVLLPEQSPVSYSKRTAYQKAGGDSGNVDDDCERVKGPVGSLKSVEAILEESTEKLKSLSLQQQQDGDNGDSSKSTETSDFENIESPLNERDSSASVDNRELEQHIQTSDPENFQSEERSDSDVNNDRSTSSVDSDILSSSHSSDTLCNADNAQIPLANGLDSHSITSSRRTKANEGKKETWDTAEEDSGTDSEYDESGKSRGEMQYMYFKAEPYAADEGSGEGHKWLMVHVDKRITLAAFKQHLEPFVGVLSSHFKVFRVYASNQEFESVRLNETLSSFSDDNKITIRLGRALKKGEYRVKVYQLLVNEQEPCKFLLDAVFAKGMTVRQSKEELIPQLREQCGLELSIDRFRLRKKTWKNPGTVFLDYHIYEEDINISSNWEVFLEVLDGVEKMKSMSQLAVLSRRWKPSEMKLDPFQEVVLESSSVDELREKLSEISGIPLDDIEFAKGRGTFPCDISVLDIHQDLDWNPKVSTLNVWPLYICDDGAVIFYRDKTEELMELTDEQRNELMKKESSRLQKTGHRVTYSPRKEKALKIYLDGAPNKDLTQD
Method in brief: as §1

USP48 = target: T3, USP48 (UniProt Q86UV5)
T3 sequence (whole entry): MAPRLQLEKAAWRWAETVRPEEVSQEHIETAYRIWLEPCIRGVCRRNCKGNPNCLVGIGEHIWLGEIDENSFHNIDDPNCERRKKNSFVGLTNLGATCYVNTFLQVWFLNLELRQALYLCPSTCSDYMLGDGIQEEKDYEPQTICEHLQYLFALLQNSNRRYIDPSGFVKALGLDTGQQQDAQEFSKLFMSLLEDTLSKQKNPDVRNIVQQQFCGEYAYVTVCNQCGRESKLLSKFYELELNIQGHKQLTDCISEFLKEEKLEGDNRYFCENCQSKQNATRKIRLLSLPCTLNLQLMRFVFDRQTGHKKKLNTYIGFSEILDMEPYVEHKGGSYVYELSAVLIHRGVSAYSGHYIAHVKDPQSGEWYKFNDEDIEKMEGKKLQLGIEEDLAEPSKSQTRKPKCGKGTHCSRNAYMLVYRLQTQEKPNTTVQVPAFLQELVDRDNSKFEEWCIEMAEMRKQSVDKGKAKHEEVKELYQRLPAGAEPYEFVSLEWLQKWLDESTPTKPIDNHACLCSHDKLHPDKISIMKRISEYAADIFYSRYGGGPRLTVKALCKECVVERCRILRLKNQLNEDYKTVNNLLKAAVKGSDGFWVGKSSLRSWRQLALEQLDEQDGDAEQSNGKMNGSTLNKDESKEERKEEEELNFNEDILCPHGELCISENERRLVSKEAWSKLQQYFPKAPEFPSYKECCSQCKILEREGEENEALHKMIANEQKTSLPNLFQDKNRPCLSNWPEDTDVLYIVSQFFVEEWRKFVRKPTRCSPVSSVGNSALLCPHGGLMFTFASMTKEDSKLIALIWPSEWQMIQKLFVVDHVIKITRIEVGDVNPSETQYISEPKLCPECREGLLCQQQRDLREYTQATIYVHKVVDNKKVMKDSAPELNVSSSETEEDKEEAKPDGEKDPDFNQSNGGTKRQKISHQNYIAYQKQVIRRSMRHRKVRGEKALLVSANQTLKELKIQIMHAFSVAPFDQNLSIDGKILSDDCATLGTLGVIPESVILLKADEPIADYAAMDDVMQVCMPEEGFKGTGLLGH
Method in brief: as §1

USP5 = target: T4, USP5 (UniProt P45974)
T4 sequence (whole entry): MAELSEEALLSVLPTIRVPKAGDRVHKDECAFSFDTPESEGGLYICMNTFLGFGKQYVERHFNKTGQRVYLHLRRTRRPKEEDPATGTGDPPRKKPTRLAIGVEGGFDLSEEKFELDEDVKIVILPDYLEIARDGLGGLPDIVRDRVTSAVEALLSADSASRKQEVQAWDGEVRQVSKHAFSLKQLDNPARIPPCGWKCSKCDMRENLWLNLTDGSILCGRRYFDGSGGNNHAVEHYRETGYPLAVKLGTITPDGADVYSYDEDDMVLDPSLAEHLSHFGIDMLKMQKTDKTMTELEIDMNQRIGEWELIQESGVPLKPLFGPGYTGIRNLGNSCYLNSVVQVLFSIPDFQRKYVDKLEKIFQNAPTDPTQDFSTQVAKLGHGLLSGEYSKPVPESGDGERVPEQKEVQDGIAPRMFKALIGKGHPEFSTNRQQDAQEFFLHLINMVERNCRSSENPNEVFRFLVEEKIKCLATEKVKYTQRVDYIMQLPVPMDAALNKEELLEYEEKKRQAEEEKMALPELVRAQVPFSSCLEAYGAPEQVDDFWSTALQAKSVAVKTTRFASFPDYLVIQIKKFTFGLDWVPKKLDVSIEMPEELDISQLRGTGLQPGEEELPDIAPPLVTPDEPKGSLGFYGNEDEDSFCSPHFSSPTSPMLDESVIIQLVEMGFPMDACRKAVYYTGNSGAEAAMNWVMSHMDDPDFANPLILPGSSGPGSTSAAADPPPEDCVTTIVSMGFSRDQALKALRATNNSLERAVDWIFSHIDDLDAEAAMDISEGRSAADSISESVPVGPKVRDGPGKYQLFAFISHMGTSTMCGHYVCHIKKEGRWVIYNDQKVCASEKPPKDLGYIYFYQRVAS
Method in brief: as §1

USP54 = USP54 (UniProt Q70EL1)
Method in brief: as §1

USP7 = USP7 (UniProt Q93009)
Method in brief: as §1

USP8 = target: T5, USP8 (UniProt P40818)
T5 sequence (whole entry): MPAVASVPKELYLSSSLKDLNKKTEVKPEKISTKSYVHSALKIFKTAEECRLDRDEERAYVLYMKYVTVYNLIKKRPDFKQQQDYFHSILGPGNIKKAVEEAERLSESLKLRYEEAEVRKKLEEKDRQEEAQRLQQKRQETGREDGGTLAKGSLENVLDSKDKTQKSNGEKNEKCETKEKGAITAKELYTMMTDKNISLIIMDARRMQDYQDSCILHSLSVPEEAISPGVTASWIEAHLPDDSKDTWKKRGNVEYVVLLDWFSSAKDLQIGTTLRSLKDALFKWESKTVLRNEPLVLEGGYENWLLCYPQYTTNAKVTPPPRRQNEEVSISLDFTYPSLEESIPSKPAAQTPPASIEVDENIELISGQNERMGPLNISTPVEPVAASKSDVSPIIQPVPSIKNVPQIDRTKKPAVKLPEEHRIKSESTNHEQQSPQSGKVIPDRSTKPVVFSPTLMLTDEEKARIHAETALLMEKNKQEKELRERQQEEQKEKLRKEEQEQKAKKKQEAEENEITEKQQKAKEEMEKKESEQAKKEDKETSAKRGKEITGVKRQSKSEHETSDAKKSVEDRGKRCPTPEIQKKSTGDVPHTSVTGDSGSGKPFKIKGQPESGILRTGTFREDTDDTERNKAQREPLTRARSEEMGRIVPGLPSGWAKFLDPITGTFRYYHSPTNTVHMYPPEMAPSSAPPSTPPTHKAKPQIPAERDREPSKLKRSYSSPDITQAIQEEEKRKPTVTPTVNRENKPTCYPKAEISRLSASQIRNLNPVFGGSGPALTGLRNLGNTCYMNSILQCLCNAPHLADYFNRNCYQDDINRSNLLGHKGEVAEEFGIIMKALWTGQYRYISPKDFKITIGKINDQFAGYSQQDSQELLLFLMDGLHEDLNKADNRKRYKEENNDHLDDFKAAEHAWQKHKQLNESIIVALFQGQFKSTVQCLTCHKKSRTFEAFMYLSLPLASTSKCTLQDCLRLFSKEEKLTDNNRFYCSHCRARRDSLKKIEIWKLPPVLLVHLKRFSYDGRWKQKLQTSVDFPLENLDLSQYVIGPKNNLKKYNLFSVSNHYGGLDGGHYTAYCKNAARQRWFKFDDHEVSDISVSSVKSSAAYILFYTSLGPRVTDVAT
Method in brief: as §1

USP9X = USP9X (UniProt Q93008)
Method in brief: as §1

UniProt O00487 = target: UniProt O00487
Method in brief: as §1

Measured: log2 ratio of Biotin-Ahx-Ub-VS probe labelling

USP9X, sequence (Q93008 whole entry): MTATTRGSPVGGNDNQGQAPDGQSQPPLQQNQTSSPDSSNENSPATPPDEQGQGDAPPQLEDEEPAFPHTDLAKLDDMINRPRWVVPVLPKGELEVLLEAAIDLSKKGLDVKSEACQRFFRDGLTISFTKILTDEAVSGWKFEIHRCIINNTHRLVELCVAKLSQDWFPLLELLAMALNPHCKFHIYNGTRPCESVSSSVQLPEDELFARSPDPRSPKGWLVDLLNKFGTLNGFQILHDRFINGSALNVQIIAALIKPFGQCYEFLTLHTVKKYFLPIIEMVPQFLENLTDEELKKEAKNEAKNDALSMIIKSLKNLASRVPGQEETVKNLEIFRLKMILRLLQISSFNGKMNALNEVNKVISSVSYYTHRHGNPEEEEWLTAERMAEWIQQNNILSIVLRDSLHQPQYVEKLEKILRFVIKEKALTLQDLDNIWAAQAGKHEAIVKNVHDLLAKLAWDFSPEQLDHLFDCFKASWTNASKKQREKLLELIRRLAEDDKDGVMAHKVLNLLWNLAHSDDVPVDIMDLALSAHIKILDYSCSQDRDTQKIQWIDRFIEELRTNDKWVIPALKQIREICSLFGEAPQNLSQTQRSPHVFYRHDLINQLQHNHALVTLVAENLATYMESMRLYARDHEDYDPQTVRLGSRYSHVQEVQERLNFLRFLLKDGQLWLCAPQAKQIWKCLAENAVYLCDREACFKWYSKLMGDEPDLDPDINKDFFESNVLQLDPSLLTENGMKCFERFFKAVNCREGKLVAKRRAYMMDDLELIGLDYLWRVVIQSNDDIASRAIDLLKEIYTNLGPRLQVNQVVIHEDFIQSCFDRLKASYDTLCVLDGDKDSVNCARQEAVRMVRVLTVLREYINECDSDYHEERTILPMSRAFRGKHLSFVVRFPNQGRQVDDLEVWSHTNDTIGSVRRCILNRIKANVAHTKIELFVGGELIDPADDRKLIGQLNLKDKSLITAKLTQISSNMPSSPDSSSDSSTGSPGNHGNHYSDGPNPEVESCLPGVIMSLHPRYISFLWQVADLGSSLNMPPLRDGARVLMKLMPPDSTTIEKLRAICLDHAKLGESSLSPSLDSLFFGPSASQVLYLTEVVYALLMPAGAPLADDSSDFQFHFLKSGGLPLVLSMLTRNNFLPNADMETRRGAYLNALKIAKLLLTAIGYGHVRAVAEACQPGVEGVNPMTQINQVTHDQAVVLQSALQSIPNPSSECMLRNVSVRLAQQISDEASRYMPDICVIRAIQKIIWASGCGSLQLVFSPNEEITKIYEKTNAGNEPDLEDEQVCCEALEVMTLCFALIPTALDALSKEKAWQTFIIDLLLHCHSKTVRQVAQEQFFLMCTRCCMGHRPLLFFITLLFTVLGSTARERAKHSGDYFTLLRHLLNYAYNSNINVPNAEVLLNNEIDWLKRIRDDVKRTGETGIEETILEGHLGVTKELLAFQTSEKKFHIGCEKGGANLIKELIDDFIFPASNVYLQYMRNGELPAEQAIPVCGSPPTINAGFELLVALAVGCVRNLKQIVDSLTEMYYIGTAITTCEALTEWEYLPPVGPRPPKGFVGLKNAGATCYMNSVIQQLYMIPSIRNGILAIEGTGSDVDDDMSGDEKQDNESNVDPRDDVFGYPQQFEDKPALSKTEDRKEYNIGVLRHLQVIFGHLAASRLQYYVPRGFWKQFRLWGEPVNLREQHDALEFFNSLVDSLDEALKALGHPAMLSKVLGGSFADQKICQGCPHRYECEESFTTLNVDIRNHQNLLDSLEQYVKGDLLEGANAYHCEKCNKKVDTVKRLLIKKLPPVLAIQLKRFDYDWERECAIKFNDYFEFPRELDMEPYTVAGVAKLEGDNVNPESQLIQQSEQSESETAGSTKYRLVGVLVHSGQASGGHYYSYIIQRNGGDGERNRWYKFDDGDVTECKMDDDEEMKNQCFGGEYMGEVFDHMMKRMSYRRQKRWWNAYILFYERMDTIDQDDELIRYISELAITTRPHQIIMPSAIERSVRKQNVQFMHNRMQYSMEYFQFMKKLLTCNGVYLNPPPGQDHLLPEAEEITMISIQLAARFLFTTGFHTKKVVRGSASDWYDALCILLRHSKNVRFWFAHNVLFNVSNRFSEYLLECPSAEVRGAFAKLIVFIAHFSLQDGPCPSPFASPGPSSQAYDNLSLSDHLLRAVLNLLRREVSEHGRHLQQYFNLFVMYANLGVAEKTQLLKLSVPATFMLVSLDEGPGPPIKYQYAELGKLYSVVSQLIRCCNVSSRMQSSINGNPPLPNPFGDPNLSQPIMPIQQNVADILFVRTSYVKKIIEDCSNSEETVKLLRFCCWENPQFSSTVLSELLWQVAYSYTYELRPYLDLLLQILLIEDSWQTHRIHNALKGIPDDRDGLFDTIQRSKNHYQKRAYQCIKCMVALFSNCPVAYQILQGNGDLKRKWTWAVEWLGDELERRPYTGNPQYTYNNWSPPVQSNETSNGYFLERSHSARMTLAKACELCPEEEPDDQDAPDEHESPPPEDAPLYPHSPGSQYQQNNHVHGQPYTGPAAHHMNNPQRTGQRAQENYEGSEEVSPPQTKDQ
USP7, sequence (Q93009 whole entry, looked up): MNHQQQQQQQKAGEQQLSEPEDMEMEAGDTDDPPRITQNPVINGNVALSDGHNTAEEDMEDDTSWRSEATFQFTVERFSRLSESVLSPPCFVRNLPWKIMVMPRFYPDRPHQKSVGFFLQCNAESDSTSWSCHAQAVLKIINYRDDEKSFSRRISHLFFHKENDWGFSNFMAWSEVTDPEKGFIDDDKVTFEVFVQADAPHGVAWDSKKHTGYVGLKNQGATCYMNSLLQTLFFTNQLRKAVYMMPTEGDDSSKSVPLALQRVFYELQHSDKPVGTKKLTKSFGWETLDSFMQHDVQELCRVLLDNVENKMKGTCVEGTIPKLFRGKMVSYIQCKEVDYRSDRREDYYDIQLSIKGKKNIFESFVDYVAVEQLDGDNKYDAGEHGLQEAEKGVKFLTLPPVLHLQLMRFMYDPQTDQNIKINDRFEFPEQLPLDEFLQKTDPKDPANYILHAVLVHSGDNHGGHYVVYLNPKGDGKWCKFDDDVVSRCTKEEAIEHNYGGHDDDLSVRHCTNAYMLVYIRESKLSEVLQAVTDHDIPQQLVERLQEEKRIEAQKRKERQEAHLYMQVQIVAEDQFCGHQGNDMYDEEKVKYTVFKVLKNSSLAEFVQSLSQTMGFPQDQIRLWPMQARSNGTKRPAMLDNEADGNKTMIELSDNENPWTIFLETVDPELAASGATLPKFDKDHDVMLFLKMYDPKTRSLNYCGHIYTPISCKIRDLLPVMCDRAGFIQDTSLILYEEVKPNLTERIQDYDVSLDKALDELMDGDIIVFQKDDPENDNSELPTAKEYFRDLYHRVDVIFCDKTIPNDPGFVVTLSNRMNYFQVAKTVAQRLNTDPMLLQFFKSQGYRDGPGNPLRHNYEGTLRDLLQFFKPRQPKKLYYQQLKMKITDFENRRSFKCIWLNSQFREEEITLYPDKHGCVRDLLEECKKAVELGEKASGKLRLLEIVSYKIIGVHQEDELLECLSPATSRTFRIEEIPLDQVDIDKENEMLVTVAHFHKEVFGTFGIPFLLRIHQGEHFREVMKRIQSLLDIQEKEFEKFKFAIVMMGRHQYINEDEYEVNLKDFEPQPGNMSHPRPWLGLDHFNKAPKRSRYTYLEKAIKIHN
USP46, sequence (P62068 whole entry): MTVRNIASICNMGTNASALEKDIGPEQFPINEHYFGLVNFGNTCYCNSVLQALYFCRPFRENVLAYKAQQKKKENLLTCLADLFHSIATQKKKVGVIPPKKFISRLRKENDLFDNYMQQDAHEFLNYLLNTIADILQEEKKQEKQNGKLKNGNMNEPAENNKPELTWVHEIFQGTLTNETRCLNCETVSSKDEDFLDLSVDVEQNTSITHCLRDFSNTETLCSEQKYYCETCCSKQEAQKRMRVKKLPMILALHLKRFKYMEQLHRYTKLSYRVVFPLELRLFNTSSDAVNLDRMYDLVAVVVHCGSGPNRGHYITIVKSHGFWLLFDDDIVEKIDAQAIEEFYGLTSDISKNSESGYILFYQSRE
UniProt O00487, sequence (O00487 whole entry): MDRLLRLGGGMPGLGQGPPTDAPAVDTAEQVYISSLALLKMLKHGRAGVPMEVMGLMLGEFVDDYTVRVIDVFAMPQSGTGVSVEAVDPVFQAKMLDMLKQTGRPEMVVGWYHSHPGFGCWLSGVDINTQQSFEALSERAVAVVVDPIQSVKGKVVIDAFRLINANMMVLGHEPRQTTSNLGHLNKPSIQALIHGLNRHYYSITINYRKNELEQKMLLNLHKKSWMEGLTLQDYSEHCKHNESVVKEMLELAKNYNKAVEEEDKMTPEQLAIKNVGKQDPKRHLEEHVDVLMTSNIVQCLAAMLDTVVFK

NC(=O)C(Cc1ccccc1)NC(=O)CCl (stereo not given)
inactive: USP42 -0.119 | USP46 0.0497 | USP47 -0.239 | USP48 -0.238 | USP5 0.0132 | USP54 0.357 | USP7 -0.174 | USP8 -0.047 | USP9X -0.099 | UniProt O00487 -0.162
